Screening results (PubChem BioAssay)
Tg IFNy HTS: T. gondii growth inhibition under IFN-gamma. Toxoplasma gondii growth in IFN-gamma-treated host cells; hits give low values. 69,000 tested, 3.8% active. activity change, negative = inhibition, % (concentration not given with the values); in the data active = activity change below about -70%, passing the limit was not always enough;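 note: host cells are HeLa cells infected with Toxoplasma gondii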
An asterisk follows results filed as active; ! = not active in a repeat. The sample as a whole holds a higher share of hits than the screen did.

SMILES	Tg IFNy HTS
C=CC(=O)N1CCC[C@@H](n2nc(-c3ccc(Oc4ccccc4)cc3)c3c(N)ncnc32)C1	-79.0*
O=C(NCc1nnc2n1CCCC2)c1cccc(C2CCNC2)c1 (stereo unspecified)	4.7
COc1ccc(-c2cc(N)nc3[nH]ccc23)cn1	-34.3
CC1=CC(C)C(COC(=O)NC2CCCCC2)(COC(=O)NC2CCCCC2)C(C)C1 (stereo unspecified)	-100.8*
COc1ccc(C)cc1NC(=O)C(=O)NCCc1csc(-c2ccc(Cl)cc2)n1	-55.3
Cc1ccc(-c2coc(-c3ccc(NS(=O)(=O)c4cccc(Cl)c4)cc3)n2)cc1C	30.0
Cc1nn(-c2ccccc2)c(Cl)c1C(=O)Oc1ccc(OCc2ccccc2)cc1	-97.4*
Cc1ccc(C)c(NC(=O)Cn2ncc3c(N4CCCCCC4)ncnc32)c1	63.2
COc1ccc(OC)c(CNc2nc(-c3nnc(-c4cccc(Cl)c4)o3)nc3ccccc23)c1	-102.8*
CCOCCCNC(c1ccccc1)c1ccncc1 (stereo unspecified)	3.2
CCc1nccn1CC(=O)N1CCCC(c2[nH]ncc2-c2ccc(C)cc2)C1 (stereo unspecified)	-1.6
Cc1ccc(/C=C/C(=O)N2CCCC(c3nc(CCNC(=O)C4CC4)cs3)C2)cc1 (stereo unspecified)	-66.8
Cc1cc2nnc(-c3ccc(C(F)(F)F)cc3)n2[nH]1	63.8
CCOc1ccc(-c2nc(Cn3nnc(C(=O)Nc4ccc(Cl)cc4)c3C)c(C)o2)cc1	48.8
CC(C)NC(=O)CC1CC2(CCN(C(=O)COc3ccccc3)CC2)Oc2ccccc21 (stereo unspecified)	-51.5
O=C(Cn1ncc2c(N3CCOCC3)ncnc21)N1CCN(c2ccccc2)CC1	27.2
COC1CC2CC1CN2c1ncccn1 (stereo unspecified)	94.7
CC(=O)Nc1ccc2c(c1)CCc1ccccc1-2	23.9
Cc1nc(-c2ccc(F)cc2)sc1CCNC(=O)C(=O)Nc1ccc2c(c1)OCO2	-72.0*
Cc1ccc(Nc2nc(Nc3ccc(C)cc3)nc(Sc3nncn3C)n2)cc1	-75.2*
COc1ccc(-c2nc(CN3C(=O)C(O)(c4ccccc4)c4ccccc43)c(C)o2)cc1 (stereo unspecified)	-78.3*
COc1ccc(S(=O)(=O)Nc2ccc3c(c2)C(=O)N([C@@H](C)CO)C[C@H](C)[C@@H](CN(C)Cc2ccc(C(F)(F)F)cc2)OCCCC[C@H](C)O3)cc1	-128.8*
CCC(C)NC1CC2(CCN(c3ncccn3)CC2)Oc2ccccc21 (stereo unspecified)	78.4
CCOC(=O)c1[nH]c(C)c(CN2CC3CCCN3C[C@@H]2C)c1C (stereo partly specified)	-18.3
C[C@]12OC(C[C@]1(O)CO)n1c3ccccc3c3c4c(c5c6ccccc6n2c5c31)CNC4=O	-82.1*
SMILES	Tg IFNy HTS
O=C(CCc1ccco1)N1CC[C@@H](c2ccc3ccccc3c2)[C@H](O)C1	8.1
CC(C)CC(=O)N1CCCC(c2nc(CNC(=O)C(C)C)cs2)C1 (stereo unspecified)	-15.4
COC(=O)c1c(NCCc2cccs2)c2cccc(Cl)c2[nH]c1=O	-85.7*
C=Cc1cccc(CN2CCC3(CC2)CNC(=O)C3)c1	-4.2
CC(=O)N1C2CN(Cc3ccc(C)o3)CC2C[C@@H]1C(=O)NCC1CC1 (stereo partly specified)	-22.0
CC(=O)NCC(=O)N1CCc2ncc(Cn3cncn3)n2CC1	0.6
Cn1nc(C(=O)Nc2ccc(N3CCCCC3)c(C(F)(F)F)c2)ccc1=O	-54.4
C[C@]12CCC3c4ccc(O)cc4CCC3C1CCC2=O (stereo partly specified)	-78.7*
CCC1c2cccn2CCN1C(=O)c1cccc(NCc2cccnc2)c1C (stereo unspecified)	2.1
CNCCn1c(=O)c2cc(OC)c(OC)cc2c2cnc3cc4c(cc3c21)OCO4	-79.9*
Cc1ccc(-c2nc(CN3CCN(C(=O)NC4CCCCC4)CC3)c(C)o2)cc1	-2.2
Cc1ccc(-n2sc(=O)n(Cc3ccc(F)cc3)c2=O)cc1	-4.0
Cc1cccc(-c2ccc([C@H]3[C@H]4CN(S(=O)(=O)c5ccccc5F)CCCCN4[C@H]3CO)cc2)c1	-40.0
O=S(=O)(Nc1ccc(C2=NCCO2)cc1)c1ccc(Cl)cc1	-18.0
CCCN(Cc1cccnc1)C(=O)c1ccc(OC)c(Cl)c1	1.6
Cc1nc(-c2ccccc2)nc2c1CCN(c1ncc(F)cn1)CC2	-12.7
O=c1nc(SCc2ccc(Cl)cc2)nc(-c2ccccc2)[nH]1	-43.6
O=C1NCC2(CCCN(C(=O)CCNC(=O)c3ccc(F)cc3)C2)O1 (stereo unspecified)	2.9
Fc1cnc(N2CCC3(COCc4cnc(NCC5CC5)nc43)C2)nc1 (stereo unspecified)	-30.9
O=C(c1nc(-c2cccc(F)c2)n2c1CCCCC2)N1CCCCCC1	-87.5*
CCN1CC[C@@H]2Oc3ccccc3S(=O)(=O)N(CC3CC3)[C@@H]2CC1	2.5
Cc1nccnc1-c1ccnn1C(=O)Nc1cc(Cl)cc(Cl)c1	-81.7*
CCN1CCCCC1CNC(=O)CCC(=O)NC1CCCC1 (stereo unspecified)	34.7
Cc1ccc(NC(=O)c2cc(-c3cnc(N4CCCC4)nc3)cn2CC2CC2)cn1	-21.6
Cc1nnc(-c2cccc(-c3ccccc3CO)c2)s1	21.0
SMILES	Tg IFNy HTS
O=C(Nc1ccc(F)cc1F)c1c(O)c2ccccc2[nH]c1=O	-1.4
Cc1cnc(C)c(-c2cc(O)c3c(c2)CN(CCC2CCCN2C)CCO3)n1 (stereo unspecified)	-3.1
Cc1cc(NC(=O)N2CCC3(CC2)CC(=O)c2ccccc2O3)ccc1Br	-75.2*
CO[C@H]1CN(C)C(=O)c2cc(NC(=O)c3cnccn3)ccc2OC[C@H](C)NC[C@@H]1C	173.2
Cc1noc(C)c1NC(=O)Nc1ccc2c(c1)C(=O)N([C@H](C)CO)C[C@H](C)[C@H](CN(C)S(=O)(=O)c1cccs1)OCCCC[C@@H](C)O2	43.5
CCCNC(=O)c1ccc(-c2nc(CN3CCc4ccccc43)c(C)o2)cc1	4.0
COc1cc(Nc2ccnc3cc(Cl)ccc23)c(C(=O)O)cc1OC	-2.7
CS(=O)(=O)N1CCOC2(CCN(c3nccs3)CC2)c2ccccc21	3.7
O=C(N1CCC(n2cnc3cccnc32)CC1)N1c2ccccc2Sc2ccccc21	-11.3
CN(Cc1ccc2cccc(O)c2n1)Cc1noc(C2CCC2)n1	-12.3
Cc1nc2nc[nH]n2c(=O)c1CC(=O)Nc1ccc2c(c1)CN(Cc1ccccc1)C2	-5.5
COc1ccc(Nc2nccc(NCCO)n2)cc1	84.8
COc1ccccc1NC(=O)CN1CCC2(CC1)N=C(c1ccc(C)c(C)c1)C(=O)N2	79.6
COCC1CN(C(=O)c2ccccc2F)Cc2cnn(CC3CC3)c21 (stereo unspecified)	-52.6
CCN(CC)c1ncnc2c1cnn2CC(=O)NCc1ccc(F)c(Cl)c1	-27.5
Cc1noc(C)c1C1CCCN1C(=O)Cn1nc(C(F)(F)F)cc1C (stereo unspecified)	4.7
Nc1nc(Cl)nc2c1ncn2[C@@H]1O[C@H](CO)[C@@H](O)[C@@H]1F	-73.9*
Cc1ccc(Nc2ncnc3c2cnn3-c2ccc(Cl)cc2)cc1	22.4
CNC(=O)c1ccc(Cn2ccnc2C2CCOC(C)(C)C2)cc1 (stereo unspecified)	5.1
COCCN1CCc2nc(-c3cnn(C)c3)nc(NC3CC3)c2C1	78.2
O=C(c1ccn[nH]1)N1CCC(c2cc3nc(-c4cccs4)cc(C(F)(F)F)n3n2)C1 (stereo unspecified)	-46.4
Cc1ncnc2c1CCN(C1CCOCC1)CC2	8.5
O=S(=O)(c1ccc(F)cc1F)N1CCc2nc(-c3ccccc3)sc2C1	37.2
Cc1ccc(N2CCC3(CC2)CN(C(=O)c2cccnc2)CCO3)nn1	4.4
O=C(NC1CCS(=O)(=O)C1)c1cc(-c2ccncc2)c2cnccc2n1 (stereo unspecified)	16.1
O=C(Nc1ccc(Cl)cc1)OC1CN(C(c2ccccc2)c2ccccc2)C1	-59.0
Cc1ccc2c(c1)NC1(CCN(C(=O)c3ccc(Cl)cc3)CC1)c1cccn1-2	4.7
Cc1cccc2[nH]c(C3CCCN3Cc3ncccc3C(=O)O)nc12 (stereo unspecified)	4.2
